# Reference: the supplement of paper PMC9694430
# Counter-ions that a name gives are not always drawn.
# Legend:
# Assay in all cases: thermal shift delta Tm vs DMSO control; higher = stronger stabilization (binding)
# Details in all cases: 12.5 µM; protein concentration 2 µM
# LOC_OS01G01410-cb001 = test system: LOC_OS01G01410-cb001
# Method in brief: (§1)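 The melting temperature shift given here is a triplicate mean, measured against protein that received only DMSO. Melting temperatures came from Boltzmann fits of differential scanning fluorimetry data on E. coli-expressed, purified rice kinase domain constructs. Each 19.5 μl well contained 2 μM kinase, 100 mM potassium phosphate pH 7.5, 150 mM NaCl, 10% glycerol, 5 × SYPRO Orange and compound in DMSO. Plates were scanned from 25°C to 95°C at 0.05°C/s.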
# LOC_OS01G02750-cb003 = test system: LOC_OS01G02750-cb003
# Method in brief: as §1
# LOC_OS01G10900-cb004 = test system: LOC_OS01G10900-cb004
# Method in brief: as §1
# LOC_OS01G13800-cb001 = test system: LOC_OS01G13800-cb001
# Method in brief: as §1
# LOC_OS01G14860-cb001 = test system: LOC_OS01G14860-cb001
# Method in brief: as §1
# LOC_OS01G21960-cb002 = test system: LOC_OS01G21960-cb002
# Method in brief: as §1
# LOC_OS01G39600-cb002 = test system: LOC_OS01G39600-cb002
# Method in brief: as §1
# LOC_OS01G48390-cb002 = test system: LOC_OS01G48390-cb002
# Method in brief: as §1
# LOC_OS01G51400-cb002 = test system: LOC_OS01G51400-cb002
# Method in brief: as §1
# LOC_OS01G52050-cb004 = test system: T1, LOC_OS01G52050-cb004
# T1 sequence (whole entry): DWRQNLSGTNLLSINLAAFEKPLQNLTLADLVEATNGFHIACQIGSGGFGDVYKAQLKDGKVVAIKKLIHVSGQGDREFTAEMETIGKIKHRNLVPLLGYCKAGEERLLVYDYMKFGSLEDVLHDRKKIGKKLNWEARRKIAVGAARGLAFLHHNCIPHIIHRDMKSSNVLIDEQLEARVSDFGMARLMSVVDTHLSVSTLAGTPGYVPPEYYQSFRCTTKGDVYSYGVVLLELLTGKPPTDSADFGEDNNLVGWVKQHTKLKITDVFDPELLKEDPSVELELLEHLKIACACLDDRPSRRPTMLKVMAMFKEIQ
# Method in brief: as §1
Structure (SMILES),thermal shift delta Tm (LOC_OS01G01410-cb001) [°C],thermal shift delta Tm (LOC_OS01G02750-cb003) [°C],thermal shift delta Tm (LOC_OS01G10900-cb004) [°C],thermal shift delta Tm (LOC_OS01G13800-cb001) [°C],thermal shift delta Tm (LOC_OS01G14860-cb001) [°C],thermal shift delta Tm (LOC_OS01G21960-cb002) [°C],thermal shift delta Tm (LOC_OS01G39600-cb002) [°C],thermal shift delta Tm (LOC_OS01G48390-cb002) [°C],thermal shift delta Tm (LOC_OS01G51400-cb002) [°C],thermal shift delta Tm (LOC_OS01G52050-cb004) [°C]
c1cncc(CN2CCC(n3ncc4c(N5CCOCC5)nc(-c5ccc6[nH]ccc6c5)nc43)CC2)c1,0.33,-0.32,0.65,0.33,0.21,0.55,0.03,0.18,0.45,-0.01
O=C(Nc1cccc(Cl)c1)Nc1ncc(CCNc2ncnc3ccsc23)s1 [SNS-314 Mesylate],3.62,3.42,2.72,0.91,2.61,2.26,2.71,1.79,0.41,4.19
CNC(=O)c1cc(Oc2ccc(NC(=O)Nc3cc(C(C)(C)C)nn3-c3ccc4ncccc4c3)c(F)c2)ccn1 [Rebastinib (DCC-2036)],1.21,0.84,0.98,0.38,7.66,1.31,0.57,1.3,0.47,1.95
Nc1nc(N)c2nc(-c3cccc(O)c3)c(-c3cccc(O)c3)nc2n1,0.47,0.72,1.95,0.77,1,1.07,-0.28,0.4,0.49,1.16
Cc1cc(F)c(Nc2ncnc3cc(OCc4ccccc4)ccc23)cc1O,0.8,2.62,0.6,0.61,0.45,1.56,1.09,1.2,0.81,0.77
O=C(NOCC1CC1)c1ccc(F)c(F)c1Nc1ccc(I)cc1Cl,1.01,11.3,1.62,0.71,1.37,1.16,1.41,1.28,0.54,2.25
Cn1cnc(N)c2ncnc1-2 [3-Methyladenine (3-MA)],0.6,5.26,0.17,-0.02,-0.3,0.32,0.46,1.12,0.76,0.09
